A short description of assay [1]: ATG_E_Box_CIS: Attagene CIS-FACTORIAL HepG2 Assay for human Enhancer Box (E-box) (AID 2282936). The following applies: HepG2 E-box cis-reporter transcription, actives raise or lower the signal. A digest of the protocol: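 DMSO served as negative control and baseline for bidirectional fitting. Human hepatoma HepG2 cells, transiently transfected with cis-reporter constructs, were dosed 24 h; reporter mRNA read by RT-PCR and capillary electrophoresis.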

The nature of assay [2]: ATG_M_61_CIS: Attagene CIS-FACTORIAL HepG2 Assay for M61 Transcription Factor (Internal Marker) (AID 2282937). The settings on record: HepG2 Attagene CIS-FACTORIAL M61 internal marker reporter; actives raise or lower the signal. A digest of the protocol: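 HepG2 cells transiently transfected with cis-element-driven multiple reporter transcription units, dosed for 24 h. Reporter mRNA measured by RT-PCR, 6-FAM primer-extension labelling, HpaI digestion and capillary electrophoresis; bidirectional fit versus DMSO baseline.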

Assay [3] in a line: ATG_EGR_CIS: Attagene CIS-FACTORIAL HepG2 Assay for human Early Growth Response 1 (EGR1) (AID 2282938). The following applies: HepG2 Attagene CIS-FACTORIAL EGR reporter mRNA; actives raise or lower the signal. A digest of the protocol:
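HepG2 cells transiently transfected with cis-promoter-driven multiplexed reporter transcription units; reporter mRNA measured 24 h after compound dosing by RT-PCR, 6-FAM primer extension, HpaI digestion and capillary electrophoresis. Bidirectional fit versus DMSO baseline.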

Assay [4] can be described thus: ATG_M_19_CIS: Attagene CIS-FACTORIAL HepG2 Assay for M19 Transcription Factor (Internal Marker) (AID 2282939). The settings on record: HepG2 Attagene CIS-FACTORIAL M19 internal marker reporter; actives raise or lower the signal. In outline: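 Chemical-treated HepG2 (24 h) with MRTU constructs; reporter transcripts detected by fluorescent RT-PCR fragment analysis on capillary electrophoresis. Internal background marker, DMSO as baseline.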

Assay [5] can be described thus: ATG_ERE_CIS: Attagene CIS-FACTORIAL HepG2 Assay for Estrogen Response Element (ERE) (AID 2282940). The settings on record: HepG2 ERE cis-reporter, Attagene RNA transcript; actives raise or lower the signal. In outline: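 Human liver cells (HepG2) bearing transiently transfected, promoter-regulated reporter units were exposed 24 h. Reporter mRNA induction was detected by capillary electrophoresis of labelled RT-PCR products and fitted bidirectionally to DMSO.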

Assay [6] in a line: ATG_Ets_CIS: Attagene CIS-FACTORIAL HepG2 Assay for human Erythroblast Transformation Specific (ETS) (AID 2282941). The following applies: HepG2 ETS cis-reporter transcription, actives raise or lower the signal. A digest of the protocol: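 Steps: transfect HepG2 with multiple reporter units; treat compound 24 h; isolate RNA, DNase-treat, reverse-transcribe; PCR-amplify, label with 6-FAM, digest with HpaI; separate by capillary electrophoresis. Activity fitted both directions versus DMSO.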

Assay [7] addresses Hepatocyte nuclear factor 3-beta (Homo sapiens) (UniProt Q9Y261). As to the kind of experiment: ATG_FoxA2_CIS: Attagene CIS-FACTORIAL HepG2 Assay for human Forkhead box A2 (FOXA2) (AID 2282942). The following applies: HepG2 cis-reporter transcription factor activity, 24 h; actives raise or lower the signal. In outline: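 HepG2 cells transiently transfected with multiple cis-regulated reporter transcription units, dosed for 24 h. Reporter mRNA measured by RT-PCR, 6-FAM labelling, HpaI digestion and capillary electrophoresis; bidirectional fitting against DMSO baseline.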

The nature of assay [8]: ATG_FoxO_CIS: Attagene CIS-FACTORIAL HepG2 Assay for human Forkhead box O (FoxO) (AID 2282943). The following applies: HepG2 Attagene cis-reporter, FoxO element, mRNA; actives raise or lower the signal. A digest of the protocol:
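HepG2, transient MRTU transfection (cis element, endogenous TFs). Dose 24 h. TriZol RNA → oligo(dT) RT → PCR → 6-FAM primer extension → HpaI cut → CE. Gain/loss vs DMSO.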

Assay [9] can be described thus: ATG_GATA_CIS: Attagene CIS-FACTORIAL HepG2 Assay for human GATA Binding Protein (AID 2282944). The following applies: HepG2 GATA cis-element reporter, Attagene multiplex mRNA; actives raise or lower the signal. A digest of the protocol:
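Transfected cis-reporter HepG2 cells were treated with chemicals for 24 hours. Total RNA was then converted to cDNA, amplified with reporter-specific primers and analysed by fluorescent capillary electrophoresis, using DMSO-treated wells as baseline.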

The nature of assay [10]: ATG_GLI_CIS: Attagene CIS-FACTORIAL HepG2 Assay for human Zinc Finger Protein GLI1 (AID 2282945). The following applies: HepG2, Attagene cis-factorial reporter mRNA, GLI element; actives raise or lower the signal. In outline:
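Bidirectional curve fits relative to DMSO, using reporter mRNA levels from RT-PCR plus capillary electrophoresis. Cells were HepG2 transiently carrying cis-regulated reporter constructs, harvested 24 h after dosing.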

The target of assay [11] is Bile acid receptor (Homo sapiens) (UniProt Q96RI1). The assay is described as follows: ATG_IR1_CIS: Attagene CIS-FACTORIAL HepG2 Assay for human Nuclear Receptor Subfamily 1 Group H Member 4 (NR1H4), IR1 submotif (AID 2282946). The following applies: IR1 reporter transcription, actives raise or lower the signal. In outline: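 Cells (human HepG2) carry transiently transfected cis-promoter reporter transcription units. Compounds are incubated 24 h, total RNA is reverse-transcribed and amplified, and labelled fragments are resolved by capillary electrophoresis. Curves use DMSO as baseline.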

A short description of assay [12]: ATG_M_32_CIS: Attagene CIS-FACTORIAL HepG2 Assay for M32 Transcription Factor (Internal Marker) (AID 2282949).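 Also: background control marker of the multiplexed CIS panel rather than a real target.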 The following applies: HepG2 Attagene cis-factorial M32 reporter, mRNA; actives raise or lower the signal. In outline:
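Internal background marker read-out: RT-PCR/capillary electrophoresis fluorescence of reporter transcripts from transiently transfected HepG2 cells after 24 h chemical exposure. Activity fitted bidirectionally relative to DMSO negative control.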

A short description of assay [13]: ATG_M_06_CIS: Attagene CIS-FACTORIAL HepG2 Assay for M06 Transcription Factor (Internal Marker) (AID 2282950). The settings on record: HepG2 Attagene CIS-FACTORIAL M06 internal marker reporter; actives raise or lower the signal. In outline:
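Cells (HepG2, transiently carrying cis-driven reporter units) receive chemical for 24 h before RNA isolation. Reporter cDNA is PCR-amplified, FAM-labelled by primer extension, HpaI-digested and sized on a capillary analyser.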

Assay [14] addresses Hypoxia-inducible factor 1-alpha (Homo sapiens) (UniProt Q16665). The assay is described as follows: ATG_HIF1a_CIS: Attagene CIS-FACTORIAL HepG2 Assay for human Hypoxia Inducible Factor 1 (HIF1A) (AID 2282951). The settings on record: HepG2 Attagene cis-factorial HIF1a reporter transcription; actives raise or lower the signal. A digest of the protocol:
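HepG2 cells transiently transfected with multiplexed cis-promoter reporter units; reporter mRNA read 24 h after dosing by RT-PCR, 6-FAM primer-extension labelling, HpaI digestion and capillary electrophoresis. Bidirectional fit versus DMSO baseline.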

Assay [15] concerns the target Heat shock factor protein 1 (Homo sapiens) (UniProt Q00613). The assay is described as follows: ATG_HSE_CIS: Attagene CIS-FACTORIAL HepG2 Assay for human Heat Shock Transcription Factor 1 (HSE) (AID 2282953). The settings on record: HepG2 HSE cis-reporter, Attagene RNA transcription; actives raise or lower the signal. In outline: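 Liver-derived HepG2 cells carry transiently introduced multiple reporter units governed by cis promoters. Reporter RNA measured 24 h post-dose through reverse transcription, PCR amplification, fluorescent labelling and capillary electrophoresis, normalised to DMSO.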

The nature of assay [16]: ATG_MRE_CIS: Attagene CIS-FACTORIAL HepG2 Assay for human Metal Responsive Element (MRE) (AID 2282954). The settings on record: HepG2 MRE cis-reporter transcription, Attagene multiplex; actives raise or lower the signal. A digest of the protocol: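 After a 24 h chemical exposure, transiently transfected HepG2 cells yield RNA whose reporter sequences are amplified, FAM-labelled and sized by capillary electrophoresis. Curves are fitted bidirectionally relative to DMSO.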

In assay [17] the target is Hepatocyte nuclear factor 6 (Homo sapiens) (UniProt Q9UBC0). The assay is described as follows: ATG_HNF6_CIS: Attagene CIS-FACTORIAL HepG2 Assay for human Hepatocyte Nuclear Factor 6 (HNF6) (AID 2282952). The settings on record: HepG2 Attagene cis-factorial HNF6 reporter transcription; actives raise or lower the signal. In outline:
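Cells are HepG2 carrying transiently transfected cis-promoter reporter units. Treatment lasts 24 h, after which reporter transcripts are reverse-transcribed, amplified, FAM-labelled and sized by capillary electrophoresis. DMSO serves as baseline.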

Assay [18] is described as follows: ATG_PBREM_CIS: Attagene CIS-FACTORIAL HepG2 Assay for human Phenobarbital-responsive Enhancer Module (PBREM) (AID 2282955). The following applies: HepG2 PBREM cis-reporter, Attagene multiplexed transcription; actives raise or lower the signal. In outline:
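HepG2 cells transiently transfected with multiple cis-regulated reporter transcription units; endogenous factor activity at the PBREM element measured as reporter mRNA 24 h after dosing, via RT-PCR and capillary electrophoresis of fluorescent fragments; bidirectional fitting versus DMSO.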

Assay [19] is described as follows: ATG_GRE_CIS: Attagene CIS-FACTORIAL HepG2 Assay for human Glucocorticoid Response Elements (GRE) (AID 2282947). The settings on record: HepG2 GRE cis-reporter, Attagene multiplex mRNA; actives raise or lower the signal. In outline: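 Assay uses human hepatoma HepG2 cells transfected with cis-promoter reporter units, exposed 24 h. mRNA from reporters detected by RT-PCR plus capillary electrophoresis; DMSO serves as negative control and baseline.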

Assay [20] in a line: ATG_ISRE_CIS: Attagene CIS-FACTORIAL HepG2 Assay for human Interferon Regulatory Factor 1 (IRF1) binding to an Interferon-Stimulated Response Element (ISRE) (AID 2282948). The following applies: HepG2 ISRE cis-reporter (Attagene), mRNA transcription readout; actives raise or lower the signal. A digest of the protocol: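 Transfected HepG2 (multiple reporter transcription units, cis elements) dosed 24 h. RNA → oligo(dT) RT → PCR → 6-FAM primer extension → HpaI → CE. DMSO = negative control/baseline.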

Activity calls are given as the source filed them. The calls were made as follows: active = hit-call score of the fitted dose curve at least 0.9, where 1 is the maximum; inactive = score below 0.9.

The term AC50 denotes the concentration giving half of the maximal activity seen.

Hepatocyte nuclear factor 6 (Homo sapiens), sequence (Q9UBC0 whole entry, looked up): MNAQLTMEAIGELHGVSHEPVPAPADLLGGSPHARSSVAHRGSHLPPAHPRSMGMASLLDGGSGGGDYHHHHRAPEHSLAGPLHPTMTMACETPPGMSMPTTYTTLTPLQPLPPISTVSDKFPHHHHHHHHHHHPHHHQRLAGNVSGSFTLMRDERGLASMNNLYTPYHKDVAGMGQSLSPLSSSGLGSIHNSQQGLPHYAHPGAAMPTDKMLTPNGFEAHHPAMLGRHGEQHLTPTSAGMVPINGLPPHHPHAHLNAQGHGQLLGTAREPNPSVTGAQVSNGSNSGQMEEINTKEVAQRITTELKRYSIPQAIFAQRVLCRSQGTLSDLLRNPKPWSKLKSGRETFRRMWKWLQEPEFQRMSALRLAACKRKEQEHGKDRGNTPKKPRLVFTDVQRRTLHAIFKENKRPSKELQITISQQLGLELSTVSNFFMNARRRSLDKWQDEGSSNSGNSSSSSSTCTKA
Heat shock factor protein 1 (Homo sapiens), sequence (Q00613 whole entry, looked up): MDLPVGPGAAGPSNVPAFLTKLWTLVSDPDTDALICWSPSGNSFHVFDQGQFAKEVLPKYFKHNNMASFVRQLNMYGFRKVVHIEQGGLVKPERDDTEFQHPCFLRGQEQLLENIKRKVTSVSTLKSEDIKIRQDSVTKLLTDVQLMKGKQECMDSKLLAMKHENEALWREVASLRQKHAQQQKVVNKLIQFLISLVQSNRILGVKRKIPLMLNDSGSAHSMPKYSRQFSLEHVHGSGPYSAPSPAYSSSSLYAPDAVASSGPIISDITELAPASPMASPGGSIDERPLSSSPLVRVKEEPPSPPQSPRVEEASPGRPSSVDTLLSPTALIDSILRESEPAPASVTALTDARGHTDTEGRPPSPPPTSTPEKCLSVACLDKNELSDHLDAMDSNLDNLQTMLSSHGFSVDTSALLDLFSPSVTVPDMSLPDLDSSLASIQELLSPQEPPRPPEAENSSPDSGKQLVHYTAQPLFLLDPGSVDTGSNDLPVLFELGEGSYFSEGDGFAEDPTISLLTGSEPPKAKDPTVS
Bile acid receptor (Homo sapiens), sequence (Q96RI1 whole entry, looked up, the tested form may be a part): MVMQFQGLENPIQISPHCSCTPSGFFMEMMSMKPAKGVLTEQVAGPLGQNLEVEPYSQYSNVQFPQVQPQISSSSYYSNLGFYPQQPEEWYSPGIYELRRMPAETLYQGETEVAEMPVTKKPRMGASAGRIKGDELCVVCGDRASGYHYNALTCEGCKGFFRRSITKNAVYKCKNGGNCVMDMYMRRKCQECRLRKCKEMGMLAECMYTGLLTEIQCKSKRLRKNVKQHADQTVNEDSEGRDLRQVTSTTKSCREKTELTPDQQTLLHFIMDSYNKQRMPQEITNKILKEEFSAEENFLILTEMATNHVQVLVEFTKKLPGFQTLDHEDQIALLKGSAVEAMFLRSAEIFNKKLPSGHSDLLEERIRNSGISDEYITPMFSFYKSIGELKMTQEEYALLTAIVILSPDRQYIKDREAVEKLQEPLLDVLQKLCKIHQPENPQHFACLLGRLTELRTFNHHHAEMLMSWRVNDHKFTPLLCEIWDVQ
Hepatocyte nuclear factor 3-beta (Homo sapiens), sequence (Q9Y261 whole entry, looked up): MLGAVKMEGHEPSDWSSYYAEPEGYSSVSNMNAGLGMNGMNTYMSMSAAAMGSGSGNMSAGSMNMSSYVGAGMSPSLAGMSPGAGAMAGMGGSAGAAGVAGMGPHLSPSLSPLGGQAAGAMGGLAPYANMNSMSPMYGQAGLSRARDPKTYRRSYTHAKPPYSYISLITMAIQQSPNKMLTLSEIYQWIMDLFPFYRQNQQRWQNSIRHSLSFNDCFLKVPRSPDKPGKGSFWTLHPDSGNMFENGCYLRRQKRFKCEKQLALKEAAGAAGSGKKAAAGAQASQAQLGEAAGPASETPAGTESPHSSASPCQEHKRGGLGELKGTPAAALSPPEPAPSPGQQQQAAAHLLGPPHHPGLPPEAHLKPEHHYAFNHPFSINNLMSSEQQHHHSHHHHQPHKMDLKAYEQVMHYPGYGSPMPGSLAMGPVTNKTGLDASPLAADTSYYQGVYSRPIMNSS
Hypoxia-inducible factor 1-alpha (Homo sapiens), sequence (Q16665 whole entry, looked up): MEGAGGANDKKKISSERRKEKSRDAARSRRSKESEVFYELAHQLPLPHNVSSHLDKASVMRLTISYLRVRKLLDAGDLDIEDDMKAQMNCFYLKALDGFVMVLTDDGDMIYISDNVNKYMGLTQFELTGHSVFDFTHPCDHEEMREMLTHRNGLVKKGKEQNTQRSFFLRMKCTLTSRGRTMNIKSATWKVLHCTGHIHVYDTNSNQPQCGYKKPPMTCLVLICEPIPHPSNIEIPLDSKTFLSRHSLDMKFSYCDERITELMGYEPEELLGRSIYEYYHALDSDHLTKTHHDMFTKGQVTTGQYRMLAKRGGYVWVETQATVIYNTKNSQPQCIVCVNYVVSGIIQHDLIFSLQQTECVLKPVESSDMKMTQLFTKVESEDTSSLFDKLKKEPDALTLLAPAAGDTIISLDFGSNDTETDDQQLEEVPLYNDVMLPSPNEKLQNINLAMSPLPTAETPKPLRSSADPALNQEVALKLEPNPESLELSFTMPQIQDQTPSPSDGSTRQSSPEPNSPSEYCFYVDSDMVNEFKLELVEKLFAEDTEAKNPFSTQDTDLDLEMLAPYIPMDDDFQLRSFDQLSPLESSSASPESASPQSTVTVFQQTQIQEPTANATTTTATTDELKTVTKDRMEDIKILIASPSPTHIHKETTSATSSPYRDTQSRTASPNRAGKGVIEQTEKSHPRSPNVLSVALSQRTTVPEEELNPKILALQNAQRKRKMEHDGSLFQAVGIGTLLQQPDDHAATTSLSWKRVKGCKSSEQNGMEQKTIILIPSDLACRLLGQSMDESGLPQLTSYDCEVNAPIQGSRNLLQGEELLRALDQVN

`CCC(Cc1ccccc1)(C(=O)c1ccc(N2CCOCC2)cc1)N(C)C` (stereo not drawn): the half-maximal activity concentration (AC50) in assay [1] is 17 µM (active); in assay [3] it was 31.6 µM (active); in [5], 5.54 µM (active); in assay [14], 22.9 µM (active); in assay [15] it was 65.9 µM (active); in assay [16], 52.7 µM (active). For the same compound, the result in assay [2], in assay [4], in assay [6], in assay [7], in [8] and in [9] was inactive. The result in [10], in [11], in assay [12] and in assay [13] was inactive.

Regarding `Cc1ccc(N/N=c2\c(=O)cc/c(=N/Nc3ccc(S(=O)(=O)O)cc3)c2=O)c(C)c1`, the outcome in assay [1], in assay [2], in assay [3], in [4], in assay [6] and in assay [7] was inactive. Further, the compound was called inactive in [8], in assay [9], in assay [10], in assay [11], in assay [13] and in assay [14]. Further, the result in assay [17], in assay [15], in assay [16] and in assay [18] was inactive. Further, the AC50 in assay [5] is 100 µM (active).

In the case of `Cc1ccccc1C`, the result in assay [1], in [2], in [3], in assay [4], in assay [5] and in assay [6] was inactive. For the same compound, the result in assay [7], in [8], in assay [9], in [10], in [19] and in assay [20] was inactive. In addition, the result in assay [12], in assay [13], in [14], in [17], in [15] and in assay [16] was inactive.

Regarding `Nc1ccc(-c2ccc(F)cc2)cc1`, the result in [1], in assay [2], in [3], in [4], in assay [6] and in assay [7] was inactive. The compound was called inactive in assay [8], in assay [9], in assay [10], in [11], in assay [13] and in [14]. For the same compound, the compound was classed as inactive in assay [17], in assay [15], in assay [16] and in assay [18]. Further, the AC50 in [5] was 18.2 µM (active).

The record behind these values is PubChem BioAssay (EPA / NIEHS).
